Screens from PubChem BioAssay.
The list is not random: actives were taken first. Their share in the collection is about 4.1%.
DAX1 inh-1 = NR0B1 (DAX1) inhibition; P51843; HEK293 Gal4-DAX1 luciferase reporter, luminescence; inhibition, % at 6.75 µM; 340,000 tested, 0.99% active;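 active = inhibition above the mean over all tested compounds plus 3 SD, cut at about 4.2% in these data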;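 note: inhibition shows as a rise in luminescence from relieved DAX1 repression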
Target sequence (P51843 207-470 limits assumed): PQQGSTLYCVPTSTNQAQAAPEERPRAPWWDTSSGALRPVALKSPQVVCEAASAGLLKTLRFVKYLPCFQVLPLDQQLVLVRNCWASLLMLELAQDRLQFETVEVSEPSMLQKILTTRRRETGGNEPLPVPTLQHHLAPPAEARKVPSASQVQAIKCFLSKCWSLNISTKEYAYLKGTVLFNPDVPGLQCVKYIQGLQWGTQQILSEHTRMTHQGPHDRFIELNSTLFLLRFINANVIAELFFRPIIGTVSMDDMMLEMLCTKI
hgDAF12 agonist = hgDAF-12 agonism, primary luciferase screen. activation, % at 6.8 µM. 370,000 tested, 1.8% active. HEK293 GAL4-hgDAF12 UAS-luciferase reporter, agonist luminescence; normalized to butyrate control;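 active = activation above a cutoff set at the mean of all screened compounds plus 3 SD, cut at about 10% in these data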
hcDAF-12 act = H. contortus DAF-12 activation, primary screen; AID 652067; HEK293 hcDAF-12 lit1-tk-luc reporter, luminescence; 0% DMSO, 100% Δ7-dafachronic acid; 370,000 tested, 1.4% active; activation, % at 6.8 µM;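 active = activation above the mean of all tested compounds plus 3 SD, cut at about 5.5% in these data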
DAX1 inh-2 = inhibitors of DAX1 repression of SF-1 activated StAR promoter; 370,000 tested, 1.1% active; inhibition, % at 6.8 µM; AID 652010; HEK293T StAR-luciferase reporter, SF-1/DAX-1 repression relief;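 active = inhibition above the mean over all tested compounds plus 3 SD, cut at about 3.6% in these data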;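 note: higher inhibition means more luminescence from relief of DAX-1 repression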
ssDAF12 agonist = S. stercoralis DAF-12 activation, primary screen; activation, % at 6.8 µM; HEK293 ssDAF-12/GRIP1 lit1-tk-luc reporter, luminescence; % of 3 µM dafachronic acid response; 370,000 tested, 1% active;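 active = activation above the mean over all tested compounds plus 3 SD, cut at about 0.9% in these data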
Each line names hits and unclear results; the compound was inactive in the other large screens.

CCn1cnc2cc(NC(=O)c3cccs3)ccc21	DAX1 inh-2 3.9
COc1ccc(OC)c(S(=O)(=O)N2CCC(C(=O)NCc3cccs3)CC2)c1	none (no result: DAX1 inh-1)
O=C(NNC(=S)Nc1ccccc1)NNC(=S)Nc1ccccc1	none
O=C(NC1CCCCC1)C(C1CC1)n1c(=O)c(-c2ccco2)nc2ccccc21 (stereo unspecified)	ssDAF12 agonist 1.9 (no result: DAX1 inh-1)
O=C(Nc1ccc(F)cc1)OC[C@@H]1CSCCS(=O)(=O)N1	none (no result: DAX1 inh-1)
O=c1c2c(nc3cc(-c4ccc(Cl)cc4)[nH]n13)CCS2	hgDAF12 agonist 11.0
O=C(O)c1ccc(-c2nc(-c3ccc(Cl)cc3Cl)cs2)cc1	none
Cc1onc(-c2ccccc2)c1C(=O)OCC(=O)c1ccc(F)cc1	ssDAF12 agonist 3.5
O=C(CN1C(=O)c2ccccc2S1(=O)=O)NCc1c(F)cccc1F	DAX1 inh-1 4.9
COc1cccc(NC(=O)C(=O)NCCC2CCCCN2S(=O)(=O)c2cccs2)c1 (stereo unspecified)	DAX1 inh-2 4.1
CCCCc1ccc(NC(=O)C(C)CC)cc1 (stereo unspecified)	DAX1 inh-1 4.4
COc1cccc(C(=O)N[C@H](C(=O)N2CCC[C@H]2C(=O)NCCc2ccccc2Cl)C2CCCCC2)c1	none (no result: DAX1 inh-1)
CC1(C)Oc2ccc(C(=O)NC3CCCC3)cc2NC1=O	none (no result: DAX1 inh-1)
O=C(N1CCOCC1)N1CCN(S(=O)(=O)c2ccc(Cl)cc2)C1	ssDAF12 agonist 1.0
COc1cccc(CN(C)C(=O)Cc2c[nH]c3ccccc23)c1	hcDAF-12 act 6.1
Cc1ccccc1C(=O)NC1CCCCN(Cc2cccc(F)c2)C1=O (stereo unspecified)	none (no result: DAX1 inh-1)
CC(C)c1ccc(C2OCC(C)([N+](=O)[O-])CO2)cc1 (stereo unspecified)	DAX1 inh-2 3.9
CCn1c2ccccc2c2cc(NC(=O)c3cc4c(C)nn(-c5ccccc5)c4s3)ccc21	none (no result: DAX1 inh-1)
Nc1[nH]c(N=NC(=O)c2ccccc2O)c2ccccc12	hgDAF12 agonist 12.5
Cc1[nH]n(-c2cccc(Cl)c2)c(=O)c1C=NCC(C)C	DAX1 inh-1 4.3
C[C@H]1[C@@H](OC(=O)NCCc2c[nH]c3ccccc23)CC[C@@]23CCCN2C(=O)CCC[C@@H]13	none (no result: DAX1 inh-1, DAX1 inh-2)
O=C(CCl)NNC(=O)c1c(O)c2ccccc2[nH]c1=O	none
Cc1ccc(NC(=O)Cc2noc3ccccc23)nc1	none
O=C(NC1CCCCC1)C1c2ccccc2OCC(=O)N1Cc1ccco1 (stereo unspecified)	DAX1 inh-2 4.4 (no result: DAX1 inh-1)
O=C(O)CCSc1nc2ccccc2n1-c1ccccc1	hcDAF-12 act 6.0
CN(C)c1ccc(C(=O)/C=C/c2ccco2)cc1	hgDAF12 agonist 13, ssDAF12 agonist 0.9
C/C(=N/O)c1no[n+]([O-])c1/C(C)=N\O	DAX1 inh-1 7.2
O=C(CC(C(=O)O)c1ccc(Cl)cc1)c1ccc(Cl)c(Cl)c1 (stereo unspecified)	none
CCOc1ccc2nc(NC(=O)CSc3nc(SC)ns3)sc2c1	hcDAF-12 act 6.1
COc1ccc(-c2nnc(SCC(=O)N3CCCC3)o2)c(OC)c1	hgDAF12 agonist 12
CCOc1cnc(-c2ccccc2F)o1	none
CCc1nnn2c1Cn1c3ccccc3c(=O)n1[C@@H](C)C2	none (no result: DAX1 inh-1)
CCOC(=O)[C@]12CCCCC/C=C\1N(Cc1ccc(OC)cc1)C(=O)[C@H]2CC(=O)NCc1ccc(OC)c(OC)c1	none (no result: DAX1 inh-1)
N#C/C(=C/c1ccc(N2CCCCC2)o1)c1cccc(F)c1	DAX1 inh-2 4.4
O=C(Cc1cnc2ncnn2c1)N1CCc2c([nH]c3ccccc23)C1c1ccccc1F (stereo unspecified)	ssDAF12 agonist 1.7
O=C(CSc1nnc(-c2cccnc2)n1-c1ccccc1)Nc1ccc2c(c1)OCCO2	none (no result: DAX1 inh-1)
COc1cc(C#N)ccc1OCC(=O)Nc1cccc(S(=O)(=O)N(C)c2ccccc2)c1	none
COc1ccc(S(=O)(=O)N2CCN(C(=O)c3ccc4ccccc4n3)CC2)cc1	none
COc1ccc(C)c2sc(=NC(=O)c3ccc(C(C)=O)cc3)n(C)c12	DAX1 inh-1 4.7, hgDAF12 agonist 13
CC(=O)Nc1ccc(-c2csc(-c3cccnc3)n2)cc1	hgDAF12 agonist 11
O=C(Nc1ccc([N+](=O)[O-])cc1)c1ccccc1F	hgDAF12 agonist 11.6
COc1ccccc1N1CCN(Cc2ccsc2)CC1	ssDAF12 agonist 1.1
COC(=O)[C@]12C[C@H](CC(=O)NCCc3ccccc3OC)C(=O)N(Cc3cccc4ccccc34)C1=C[C@H](C1CCCC1)O[C@@H]2C	none (no result: DAX1 inh-1)
COc1ccccc1OCc1nc2ccccc2[nH]1	DAX1 inh-1 7.3
CN1CCN(NC(=O)CN2C(=O)S/C(=C\c3c(Cl)cccc3Cl)C2=O)CC1	DAX1 inh-1 5.2
Cc1ccc(S(=O)(=O)Nc2ccc(C(=O)N3CCCC3)cc2)c(C)c1NS(C)(=O)=O	none
N/C(=N\OC(=O)c1cccs1)c1cccnc1	none
O=C(Nc1ccccc1)Nc1ncc([N+](=O)[O-])s1	DAX1 inh-2 3.7
CC/C(=N\N=C1\SC(C)C(=O)N1Cc1ccco1)c1ccccc1 (stereo unspecified)	none
COc1ccc(NC(=O)CSCC(=O)Nc2sccc2C#N)cc1	ssDAF12 agonist 1.0
Cc1ccc(C)c(NC(=S)c2nc3ccccc3s2)c1	hcDAF-12 act 5.8, ssDAF12 agonist 1.0
O=C(NCCc1ccccc1)C1CCCN1C(=O)Nc1ccc(F)cc1 (stereo unspecified)	DAX1 inh-1 5.1
Cn1nc(C(=O)Nc2ccc3c(c2)OCO3)c2ccccc2c1=O	ssDAF12 agonist 2.4
COc1cccc(NC(=O)Nc2ccccc2Br)c1	hgDAF12 agonist 10.9
CCOc1ccc(S(=O)(=O)NC2=NCCCCC2)cc1	none
O=C(CSc1ccc2nnc(CCNC(=O)c3ccc(F)cc3)n2n1)NCc1ccco1	none
Cc1oncc1C(=O)Nc1ccc2ccccc2c1	DAX1 inh-2 3.8
Cc1cccc(-c2cc3nc4c(c(N5CCOCC5)n3n2)CCCC4)c1	DAX1 inh-2 4.5
COC(=O)c1ccc(-c2cccc(CN3CCN(c4ncc(Cc5ccccc5)cn4)CC3)c2)cc1	none (no result: DAX1 inh-1)
O=C(NCCc1ccccc1)c1nc2ncccn2n1	none
O=C(Nc1ccccc1)C1CCN(C(=O)c2ccc([N+](=O)[O-])cc2)CC1	none
O=C(NCCc1c[nH]c2ccccc12)c1cc2sccc2n1Cc1ccccc1	none
COc1ccc(/C=C2\Cc3ccccc3C2=O)cc1OC	none
